The results in this text go back to PubChem BioAssay (NCATS).

Results filed as inconclusive are left out. Entries that show only a call come without a potency. The source made the active and inactive calls. Calls come from the whole dose curve; as a rule, active = well fitted inhibition curve with a large enough effect; inconclusive = small, poorly fitted or top-dose-only effect; inactive = flat fitted curve, though single readings scatter.

Chain of Lysine-specific demethylase 5B (Homo sapiens) (Q9UGL1 whole entry, looked up): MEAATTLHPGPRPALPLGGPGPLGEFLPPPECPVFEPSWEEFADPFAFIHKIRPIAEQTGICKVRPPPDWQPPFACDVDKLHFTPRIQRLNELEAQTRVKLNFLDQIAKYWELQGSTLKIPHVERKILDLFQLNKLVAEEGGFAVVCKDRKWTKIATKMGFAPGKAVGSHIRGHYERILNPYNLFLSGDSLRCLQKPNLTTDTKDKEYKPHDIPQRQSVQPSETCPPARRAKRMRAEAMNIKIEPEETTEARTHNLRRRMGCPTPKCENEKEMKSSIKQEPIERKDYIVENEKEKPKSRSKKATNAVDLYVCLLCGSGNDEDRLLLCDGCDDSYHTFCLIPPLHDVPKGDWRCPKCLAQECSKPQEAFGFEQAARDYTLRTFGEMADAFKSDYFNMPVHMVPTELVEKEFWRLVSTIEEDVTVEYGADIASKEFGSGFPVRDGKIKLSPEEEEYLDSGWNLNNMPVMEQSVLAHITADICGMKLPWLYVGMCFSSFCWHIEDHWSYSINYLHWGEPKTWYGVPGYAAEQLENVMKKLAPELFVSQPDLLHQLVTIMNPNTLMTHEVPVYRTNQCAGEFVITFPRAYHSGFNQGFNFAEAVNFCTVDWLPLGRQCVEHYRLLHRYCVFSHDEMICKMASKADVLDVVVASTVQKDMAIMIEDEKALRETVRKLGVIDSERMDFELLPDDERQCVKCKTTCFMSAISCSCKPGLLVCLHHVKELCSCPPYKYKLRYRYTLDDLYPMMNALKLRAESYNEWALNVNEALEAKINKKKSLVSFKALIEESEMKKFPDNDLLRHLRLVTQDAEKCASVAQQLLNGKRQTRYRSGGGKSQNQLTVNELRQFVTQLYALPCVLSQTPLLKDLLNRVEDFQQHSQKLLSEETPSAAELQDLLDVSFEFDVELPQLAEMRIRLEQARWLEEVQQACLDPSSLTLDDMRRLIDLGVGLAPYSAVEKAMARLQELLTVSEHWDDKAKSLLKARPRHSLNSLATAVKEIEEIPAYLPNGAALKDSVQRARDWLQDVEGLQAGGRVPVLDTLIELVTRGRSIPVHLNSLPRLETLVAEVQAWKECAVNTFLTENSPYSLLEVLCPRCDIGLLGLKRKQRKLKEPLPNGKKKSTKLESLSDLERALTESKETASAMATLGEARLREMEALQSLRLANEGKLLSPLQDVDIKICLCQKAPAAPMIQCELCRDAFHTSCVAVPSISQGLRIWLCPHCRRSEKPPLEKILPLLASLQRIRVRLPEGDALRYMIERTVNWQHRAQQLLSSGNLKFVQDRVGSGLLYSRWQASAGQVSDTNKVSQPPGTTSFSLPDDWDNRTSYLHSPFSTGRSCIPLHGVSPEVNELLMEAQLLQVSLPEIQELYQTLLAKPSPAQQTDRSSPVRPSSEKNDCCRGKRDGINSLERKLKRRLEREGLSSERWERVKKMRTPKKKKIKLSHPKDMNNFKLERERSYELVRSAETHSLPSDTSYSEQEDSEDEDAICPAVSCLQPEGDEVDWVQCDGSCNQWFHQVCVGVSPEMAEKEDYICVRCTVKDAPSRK

One experiment has as its system Zika virus NS2B-NS3 protease. The experiment in a line: Primary screen GU AMC qHTS for Zika virus inhibitors (AID 1347154). Note: nearly all actives have a fitted effect of over 70% in size. The following applies: Zika NS2B-NS3 unlinked protease, AMC fluorogenic substrate; series mostly up to 54.1 µM. The method in brief:
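Fluorogenic AMC-substrate cleavage by noncovalent NS2B-NS3 protease complex (25 nM, pH 8.0 Tris buffer with Tween 20) followed for 15 minutes at room temperature (~20% conversion). Percent inhibition from ex340/em450 signal change, fitted by 4-parameter Hill equation.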
For `O=C1CC2(CCCC2)CC(=O)N1CCCCN1CCN(c2ncccn2)CC1`, the result was inactive. With `Cc1nc2ccccn2c(=O)c1CCN1CCC(C(=O)c2ccc(F)cc2)CC1`, the outcome was inactive. `Cc1ccc(S(=O)(=O)NC(=O)NN2CCCCCC2)cc1`: the result was inactive. Consider `CN(C)CCCN1c2ccccc2Sc2ccc(C(F)(F)F)cc21`, for which the molecule was called inactive. `CC(C)NCC(O)c1cc(O)cc(O)c1` (stereo unspecified): the outcome was inactive. `CCCCOCCOCCOCc1cc2c(cc1CCC)OCO2`: the result was inactive. In the case of `CN(C)C(=O)Oc1ccc[n+](C)c1`, the result was inactive.

The next experiment deals with Lysine-specific demethylase 5B (Homo sapiens) (UniProt Q9UGL1). In words: Optimization screen for KDM5B Histone Demethylases FDH coupled qHTS against the LOPAC library (AID 1347166). The following applies: KDM5B demethylation, FDH-coupled NADH fluorescence (FDH is formaldehyde dehydrogenase); series mostly up to 57.5 µM. The method, boiled down:
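KDM5BDeltaAP (200nM final) preincubated 10 min with compound, then 12.5uM H3K4Me3, 25uM a-ketoglutarate, ascorbate, Fe(II), NAD+ and FDH added; 50mM HEPES pH 7.5, 0.01% Tween-20. NADH fluorescence (340/450 nm) change over 30 min, room temperature.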
Take `CN(C)C(=O)Oc1cccc([N+](C)(C)C)c1`: the Potency entry is “inactive”.

Consider `COc1ccc2c(c1OC)C(=O)O[C@@H]2[C@H]1c2c(cc3c(c2OC)OCO3)CCN1C`, for which the Potency result was “inactive”. With `CC(=O)[C@]1(O)Cc2c(O)c3c(c(O)c2[C@@H](O[C@H]2C[C@H](N)[C@H](O)[C@H](C)O2)C1)C(=O)c1ccccc1C3=O`, the Potency entry was “inactive”. Same read-out and setting: the entry for `C[C@]12CCC(=O)C=C1CC[C@@H]1[C@@H]2C(=O)C[C@@]2(C)[C@H]1CC[C@]2(O)C(=O)CO` is “inactive”; for `c1cnc(N2CCN(Cc3ccc4c(c3)OCO4)CC2)nc1` it is “inactive”. Take `CC(=O)OC(C)C[N+](C)(C)C` (stereo unspecified): the Potency result is “inactive”. Regarding `Cc1cc(C)c(/C=C2\C(=O)Nc3ccccc32)[nH]1`, the Potency entry is “inactive”. For `CNCCC(Oc1ccccc1OC)c1ccccc1` (stereo unspecified), the Potency entry was “inactive”.

`COCCOC(=O)C1=C(C)NC(C)=C(C(=O)OC(C)C)C1c1cccc([N+](=O)[O-])c1` (stereo unspecified): the Potency entry was “inactive”. On to `CCCCCCCC/C=C\CCCCCCCC(=O)NCc1ccc(O)c(OC)c1`, for which the Potency result was “inactive”. In the case of `CC(C)(C)c1ccc(C(=O)CCCN2CCC(OC(c3ccccc3)c3ccccc3)CC2)cc1`, the Potency entry is “inactive”.

Regarding `CCNC(=O)N1CCN(CCCC(c2ccc(F)cc2)c2ccc(F)cc2)CC1`, the Potency entry was “inactive”.

Turning to `CNC1(C)C2CCC(C2)C1(C)C` (stereo unspecified), the Potency result was “inactive”. Same read-out and setting: as for `CN(C)CCN(Cc1cccs1)c1ccccn1`, the entry is “inactive”. The same measure, in the same setting: as for `CN1CCN(CC(=O)N2c3ccccc3C(=O)Nc3cccnc32)CC1`, the entry is “inactive”; as for `Cc1cccc(C)c1NC(=O)C(C)N` (stereo unspecified), “inactive”; as for `OCCN1CCN(CCCN2c3ccccc3C=Cc3ccccc32)CC1`, “inactive”. As to `CCN(CC)CCNC(=O)c1cc(S(C)(=O)=O)ccc1OC`, the Potency result is “inactive”.

Consider `O=c1[nH]c(=O)n([C@H]2C[C@H](O)[C@@H](CO)O2)cc1Br`, for which the Potency result is “inactive”. For the molecule `COCC(=O)O[C@]1(CCN(C)CCCc2nc3ccccc3[nH]2)CCc2cc(F)ccc2[C@@H]1C(C)C`, the Potency result is “inactive”. `c1ccc2c(c1)CCCC2C1=NCCN1` (stereo unspecified): the Potency entry is “inactive”. As for `CC(C)[N+](C)(CCOC(=O)C1c2ccccc2Oc2ccccc21)C(C)C`, the Potency result is “inactive”. On to `CN1C(=O)CC[C@H]1c1cccnc1`, for which the Potency result is “inactive”. Turning to `O=C1CC2(CCCC2)CC(=O)N1CCCCN1CCN(c2ncccn2)CC1`, the Potency entry was “inactive”. As for `Cc1ccc(S(=O)(=O)NC(=O)NN2CCCCCC2)cc1`, the Potency entry was “inactive”. Still for that read-out and setting: as for `CSc1ccc(C(=O)c2[nH]c(=O)[nH]c2C)cc1`, the entry is “inactive”; as for `CN(C)CCCN1c2ccccc2Sc2ccc(C(F)(F)F)cc21`, “inactive”; as for `CC(C)NCC(O)c1cc(O)cc(O)c1` (stereo unspecified), “inactive”.

As for `CN(C)C(=O)Oc1ccc[n+](C)c1`, the Potency result was “inactive”.
